Source: PubChem BioAssay
MCF10A rereplic: DNA re-replication induction in MCF 10a cells. MCF 10A DNA re-replication, Hoechst nuclear intensity, 48 h. Potency, µM (highest dose often 46.1 µM), usual class: activators. actives 2.9% (n = 350,000); also: nearly all actives have a fitted effect of over 50% in size
SW480 rerep: DNA re-replication induction in SW480 cells. SW480 DNA re-replication, Hoechst DNA content imaging, 48 h. Potency, µM (series often up to 46.1 µM), actives largely listed as activators. actives 1.8% (n = 340,000). AID 624297; also: nearly all actives have a fitted effect of over 55% in size
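Per well, 250 cells were exposed to pinned compound for 48 hr. Nuclear DNA was visualised with Hoechst (40 min, 37 C) and total object intensity recorded by fluorescence scanning.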
KB-V1 MDR tox: KB-V1 MDR subline cytotoxicity. KB-V1 MDR cells viability, CellTiter-Glo, 72 h. Potency, µM (titrated, usually from 46.1 µM), hits mostly cytotoxic. actives 3.4% (n = 400,000); also: nearly all actives have a fitted effect of over 60% in size
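Following 72 h at 37 degrees C with compound, KB-V1 cell viability was read by CellTiter-Glo luminescence, medium being phenol-red-free DMEM plus 10% FBS; concentration-response parameters came from normalized, curve-fitted qHTS data.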
KB-3-1 cytotox: kills parental KB-3-1 adenocarcinoma cells; KB-3-1 viability, CellTiter-Glo ATP luminescence, 72 h; Potency, µM (titrated, usually from 46.1 µM), hits mostly cytotoxic; actives 1.4% (n = 400,000); AID 1347075; also: nearly all actives have a fitted effect of over 60% in size
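Luminescent ATP read-out (CellTiter-Glo) measures survival of drug-naive KB-3-1 cells after 72 h compound exposure at 37 °C. Titration series was screened from lowest to highest concentration, with DMSO vehicle plates as background controls.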
ELG1 DNA repair: blocks ELG1-dependent DNA repair in HEK293T cells; HEK293T ELG1-luciferase reporter, luminescence, 16 h; DNA damage induced by 5-fluorouridine; actives 2.3% (n = 330,000); AID 504467; Potency, µM (titrated, usually from 46.1 µM), most hits filed as inhibitors; also: nearly all actives have a fitted effect of over 55% in size
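Quantitative HTS, concentration-response format. 2,000 cells/well co-treated with 5-fluorouridine and compound, 16 hr in 5% CO2 at 37 °C; ONE-Glo luminescence read after 30 min.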
Numbers stand for hits; 0 = inactive; ? = inconclusive; - = not tested or not shown; [ ] = dose if it differs, or a comment. A selection: hits, their analogues and other compounds. The true share with any hit is near 8.1%. Calls follow the shape of the dose curve; as a rule, active = well fitted curve in the direction sought with a large enough effect; inconclusive = small, poorly fitted or top-dose-only effect, or another doubt; inactive = no such curve, though single readings can be large; an effect the other way counts as inactive or inconclusive.

SMILES	MCF10A rereplic	SW480 rerep	KB-V1 MDR tox	KB-3-1 cytotox	ELG1 DNA repair
COc1ccc(CC(=O)Nc2ccc3nc(Nc4ccc(OC)cc4)cc(C)c3c2)cc1	-	-	0	?	-
CCCc1cc(N2CCCC(C(=O)Nc3ccc(OC)cc3OC)C2)n2ncnc2n1 (stereo unspecified)	0	0	3.66µM	?	?
O=C(N/N=C/c1ccc([N+](=O)[O-])o1)c1cn(-c2ccccc2)nc1-c1ccc(Cl)cc1	?	?	0	0	?
CC(C)N(C(=O)CN(C#N)c1nc(N(C)C)nc(N(C)C)n1)c1ccccc1	0	0	6.51µM	0	0
CCOc1ccccc1-c1noc(CSc2nnc(-c3ccccc3)n2-c2ccc(F)cc2)n1	-	-	?	0	-
COc1ccccc1OCCCc1c(C)n[nH]c1C	0	0	16µM	0	0
Cc1ccc(N(Cc2cc3cc(C)ccc3[nH]c2=O)S(=O)(=O)c2ccccc2)cc1	?	18µM	?	?	?
O=C(c1cc(-c2ccncc2)nc2ccc(Cl)cc12)N1CCN(Cc2ccc3c(c2)OCO3)CC1	0	?	?	0	15µM
COc1ccc(CNc2ncnc3cc(Cl)ccc23)cc1OC	0	0	20.6µM	?	?
CCOc1ccc(CN(C)CC(=O)Nc2ccc3c(c2)CCC3)cc1OC	0[9.22 µM]	0	0	0	16µM
Cc1ccccc1CN1CCN(CC2CC3C=CC2C3)CC1 (stereo unspecified)	?	0	0	0	0
CCOC(=O)c1c[nH]c2c([N+](=O)[O-])cc(OC)cc2c1=O	0	16.4µM	0	0	-
Cc1cc(C)n(C(C[N+](=O)[O-])c2ccc(Cl)cc2)n1 (stereo unspecified)	15µM	?	?	?	0
CCOC(=O)C1CCN(C(=O)c2cc(S(=O)(=O)N3CCc4ccccc43)ccc2OC)CC1	0	0	?	0	0
CCN(CC(=O)Nc1c(F)cccc1F)C(=O)c1ccc(C(=O)c2ccccc2)cc1	0	0	0	0	0
CCOC(=O)c1c(C)[nH]c(C(=O)COC(=O)CNS(=O)(=O)c2ccc(C)cc2)c1C	0	0	4.6µM	0	0
CCc1ccc(NC(=O)C(=O)c2ccccc2NC(C)=O)cc1	?	0	23µM	0	?
CCN/N=C(\Cc1nc2ccccc2[nH]1)c1ccccc1	21µM	0	0	0	?
CCN(CC(=O)Nc1c(F)cccc1F)C(=O)CN(C)S(=O)(=O)c1ccc(F)cc1	0	0	20.6µM	0	0
COC(=O)c1ccccc1NC(=O)CSc1nc2cccnc2n1C	0	0	0	0	0
CCCn1c(SCC(=O)NC2CCCCC2)nnc1C1CC1	0	?	0	0	0
Cc1ccc(-c2nn(C)c(=O)c3ccccc23)cc1CNC(=O)CSc1nc2ccccc2o1	?	0	0	0	?
COC(=O)[C@H]1C[C@H](OC(=O)Nc2c(C)noc2C)[C@@]2(O)CN(S(=O)(=O)c3ccc(C)cc3)CC2[C@H]1C(=O)OC (stereo partly specified)	-	-	0	0	-
CCOc1ccc(C(C)NC(=S)NC2CCCCC2)cc1OCC (stereo unspecified)	0	0	?	0	23µM
COc1ccccc1NC(=O)C1CCCN(S(=O)(=O)c2ccccc2)C1 (stereo unspecified)	0	0	-	-	0
CCOC(=O)c1c(NC(=O)C2C3C=CC(CC3)C2C(=O)O)sc(C)c1C (stereo unspecified)	0	?	0	0	0
CSc1ccc(CCNC(=O)CN2C(=O)c3cccnc3Oc3ccc(Cl)cc32)cc1	-	-	?	0	-
COc1cccc(-c2cc(C(=O)Nc3cc(Cl)ccc3O)on2)c1	-	-	0	0	-
O=c1oc2ccccc2cc1-c1cn2cc(Cc3cc(Cl)ccc3Cl)sc2n1	-	-	?	0	-
CCOC(=O)c1cnc(Nc2ccc(OCC)cc2)nc1C	?	0	0	0	?
